Bioassay records from PubChem BioAssay.
tim23-1 inh – growth inhibitors of tim23-1 mutant yeast, primary screen, luminescence, uHTS; S. cerevisiae tim23-1 growth, BacTiter-Glo luminescence, 24 h; inhibition, % at 20 µM; 1.3% of 330,000 active; AID 463212, 2010;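 active = growth inhibition of the mutant yeast at or above 50%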;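 note: temperature-sensitive mutant grown at 25 °C; plate controls were DMSO-treated mutant yeast for no effect and medium wells lacking yeast for full effect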
tim10-1 inh – growth inhibitors of tim10-1 mutant yeast, primary screen, luminescence, uHTS; AID 463190, 2010; 2.2% of 330,000 active; inhibition, % at 20 µM; S. cerevisiae tim10-1 ts strain growth, BacTiter-Glo, 24 h;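 active = inhibition of at least 40%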;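 note: mutant grown at 25 °C; 0% = DMSO wells with yeast and 100% = wells holding no yeast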
TIM10 inh – growth inhibitors of isogenic TIM10 control yeast, primary screen, counter-screen for tim10-1 yeast inhibitor project, luminescence, uHTS; S. cerevisiae TIM10 strain growth, BacTiter-Glo luminescence, 24 h; inhibition, % at 10 µM; 1.4% of 330,000 active; AID 463195, 2010;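 active = inhibition of 40% or more at the single tested concentration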;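 note: wild-type TIM10 isogenic control strain grown at permissive 25 °C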
SKKanGAS inh – S. pyogenes SKKanGAS growth inhibitors in kanamycin, primary screen, streptokinase expression inhibitor project, SKKanGAS strain, BacTiter-Glo luminescence; AID 1662, 2009; 6 h; inhibition, % at 7.5 µM; 1.3% of 300,000 active;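 active = mean replicate score, as percent of positive control median, at least 50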;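 note: strain carries kanamycin resistance gene driven by streptokinase promoter and grows in 40 µg/ml kanamycin; loss of luminescence reflects streptokinase promoter inhibition or plain growth inhibition; 0% = median of DMSO wells and 100% = positive control at its reference dose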
PfHsp90 yeast 2 – growth inhibition of PfHsp90-expressing yeast, primary screen, antimalarial PfHsp90 inhibitor project, S. cerevisiae, BacTiter-Glo luminescence, single point, set 2; BacTiter-Glo ATP, 48 h; yeast lacking PDR1 and PDR3 efflux regulators; inhibition, % at 9.4 µM; 0.32% of 310,000 active;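 active = every replicate shows inhibition above about 80%, whatever the replicate mean, limit read from the data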;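 note: 0% = DMSO neutral controls and 100% = 20 µM radicicol positive controls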
NLRP3 yeast inh – NALP3 inflammasome inhibitors in reconstituted yeast, primary screen, luminescence, uHTS; inhibition, % at 10 µM; 0.39% of 330,000 active; Yeast reconstituted NLRP3/ASC/caspase-1, beta-gal luminescence, 24 h;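 active = inhibition of 50% or more; inactive = inhibition below 50%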;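 note: plate controls were induced DMSO wells for no effect and uninduced yeast grown without galactose for full effect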
* marks the source's active call; other numbers are inactive results; . = no result shown. Hits are enriched below; roughly 4.6% of the tested compounds scored in any of these assays.

SMILES | tim23-1 inh | tim10-1 inh | TIM10 inh | SKKanGAS inh | PfHsp90 yeast 2 | NLRP3 yeast inh
Cc1ccc(C(=O)Nc2ccc3cn[nH]c3c2)cc1S(=O)(=O)N1CCOCC1 | -12 | 1 | -26 | 5 | -7 | 4
CCCC[n+]1c(-c2ccc(Cl)cc2Cl)csc1Nc1ccccc1 | -2 | 10 | 9 | 5 | -6 | 13
COc1ccc(C(=O)N/N=C/c2ccc(OC)c(CN3CCc4cc(OC)c(OC)cc4C3C)c2)cc1 (centres undefined) | -8 | 14 | 17 | 3 | 1 | 2
O=C(Nc1nnc(-c2cccs2)o1)c1cccc(F)c1 | 11 | 0 | -7 | 85* | -42 | 19
O=C(COc1ccccc1)NNC(=S)NC(=O)c1ccc(Cl)cc1Cl | 4 | 35 | 30 | 77* | . | 36
Cc1ccc(NC(=O)c2cc(C)n(-c3cccc(C)c3)c2C)cc1 | 43 | 16 | 34 | -2 | -13 | 18
CN(CCc1ccccn1)C(=O)CCC1CCCN(C(=O)c2ccsc2)C1 (centres undefined) | -2 | 5 | 2 | -2 | -9 | -2
O=C(O)CCNC(=O)C12CC3CC(CC(C3)C1)C2 | 5 | -2 | -7 | -4 | -15 | 6
Clc1ccc(-n2ncc3c(NCc4ccco4)ncnc32)cc1 | 16 | 23 | 13 | 23 | -14 | 16
O=C(Nc1nccs1)c1c(O)c2cccc3c2n(c1=O)CCC3 | 2 | -45 | 25 | 100* | . | 24
O=C(N/N=C/c1ccc(O)cc1O)c1ccncc1 | 1 | -9 | 14 | -2 | 5 | -8
CCN1C(=O)/C(=C/c2cn(-c3ccccc3)nc2-c2cccnc2)SC1=S | . | . | . | . | -11 | .
O=C(O)COc1ccc(/C=N/Nc2nc(Nc3ccccc3)nc(N3CCCCC3)n2)cc1 | 17 | 29 | 19 | 57* | 20 | 6
O=C(CN(c1ccc(Cl)c(C(F)(F)F)c1)S(=O)(=O)c1ccccc1)N/N=C/c1cccc2c1OCCO2 | 11 | 9 | 6 | 54* | -16 | 23
O=C1NN(c2cccc(Br)c2)C(=O)/C1=C\c1ccc(N2CCOCC2)cc1 | -35 | -91 | -30 | 2 | -10 | 10
CCCCCCCCC(=O)N/N=C/c1ccccn1 | 24 | 34 | 3 | -9 | -12 | 23
CCNC(=S)N/N=C/c1cn(Cc2ccccc2F)c2ccccc12 | 18 | 14 | 30 | -6 | -48 | 17
CS(=O)(=O)c1ccc2nc(NC(=O)c3ccc(NS(=O)(=O)c4ccc(F)c(F)c4)cc3)sc2c1 | -1 | 5 | 22 | 85* | -29 | 1
Cc1cccc(CCN2CCN=C2Nc2ccccc2)c1 | 0 | -15 | -7 | . | . | 7
COc1ccc(-c2cc3nc[nH]c(=O)c3s2)cc1 | 22 | 15 | 9 | 56* | -2 | 10
Cc1[nH]n(-c2ncc(-c3ccc(Cl)cc3)s2)c(=O)c1C(c1ccc(Cl)cc1)C(C#N)C#N (centres undefined) | 43 | 39 | 27 | 97* | -59 | 5
Cc1cccc(CSc2nc3sc(C)c(C)c3c(=O)n2Cc2ccco2)c1 | 20 | 21 | -2 | 9 | 1 | -8
O=C(CN(Cc1ccccc1F)C(=O)c1csnn1)NCc1ccc2c(c1)OCO2 | 18 | -4 | -11 | -10 | -36 | 6
CCC1CCCCN1S(=O)(=O)c1ccc(C(=O)Nc2nnc(-c3ccccc3Cl)o2)cc1 (centres undefined) | 21 | 32 | 6 | 110* | -45 | -7
O=C(/C=C/c1ccco1)c1ccc(O)cc1 | 11 | 30 | 21 | -9 | . | 25
SMILES | tim23-1 inh | tim10-1 inh | TIM10 inh | SKKanGAS inh | PfHsp90 yeast 2 | NLRP3 yeast inh
COc1cccc2sc(NNC(=O)COc3ccccc3)nc12 | -5 | -13 | -4 | -5 | 14 | 3
OCC#CCSc1nnc(-c2cccc3ccccc23)o1 | 33 | 2 | 2 | . | -21 | 25
COc1ccccc1Oc1cn[nH]c1-c1ccc(OCC(=O)NN)cc1O | 8 | 12 | 13 | 50* | 3 | 19
C(=N\Nc1nc2ccccc2[nH]1)/c1c[nH]c2ccccc12 | -33 | -5 | -8 | 64* | 17 | 10
COc1ccccc1C(c1nnnn1CCc1ccccc1)N1CCN(c2ccccc2)CC1 (centres undefined) | 26 | 33 | 30 | 11 | -54 | 10
COc1ccc(-c2c(C(F)(F)F)[nH]n3c(=O)cc(-c4ccccc4)nc23)cc1 | -10 | -6 | 0 | 56* | -12 | 14
COc1ccc(-c2csc(CCn3nc(C)cc3C)n2)cc1OC | 19 | -1 | -3 | -3 | 2 | 2
Cc1c(C(=O)NNC(=O)c2ccccc2O)oc2ccc(Br)cc12 | . | . | . | 108* | -23 | .
COCCCn1c(SCC(=O)N2CC(=O)Nc3ccccc32)nnc1-c1ccoc1C | 3 | 5 | 4 | 3 | -21 | 1
CCSc1nnc(NC(=O)c2ccc3ccccc3n2)s1 | 11 | 23 | 26 | 82* | -33 | 10
Cc1ccc(/C=N\Nc2cn[nH]c(=O)c2Cl)cc1 | 41 | 28 | 32 | 2 | 11 | 3
COc1ccc(S(=O)(=O)N2CCC(C(=O)NCc3ccccc3)CC2)cc1OC | 4 | 9 | 3 | -2 | 8 | 33
COc1ccc2c3c(ccc2c1)C(=O)/C(=C/O)CC3 | . | . | . | . | 107* | .
CC(C)N=c1scc(-c2cccs2)n1/N=C/c1ccc(O)c(O)c1O | 42 | 25 | 39 | . | 106* | 20
COc1ccc(C(=O)NC(=S)N(C)C2CCCCC2)cc1 | 41 | 24 | 6 | . | -2 | 30
Oc1[nH]c2ccccc2c1N=NC(=S)N1CCOCC1 | 17 | 21 | 15 | 77* | 0 | 26
CCN=C1S/C(=C\c2ccc(-c3cccc(C(=O)O)c3)o2)C(=O)N1CC | 17 | 26 | 6 | 56* | -8 | 3
O=C(/C=C/c1ccc([N+](=O)[O-])cc1)c1ccccc(=O)c1O | . | . | . | . | 123* | .
Cc1cc(=O)c(C(=O)O)cn1Nc1ccc(Cl)cc1 | 9 | 10 | -5 | 65* | 15 | 17
